The values that follow come from the supplement of paper PMC7366291.

Structures can show the parent of a compound that is named as a salt. ± gives the standard deviation of the averaged measurements.

In the experiment the test system is Danio rerio Tg(wt1b:EGFP) embryo, pronephros. As to the kind of experiment: pronephric angle neck segment to proximal convoluted tubule (mean of left and right), fold change vs DMSO control; higher = larger pronephric angle. Conditions: 25 µM; exposure: 24-48 hpf. The method, boiled down:
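Dechorionated Tg(wt1b:EGFP) zebrafish embryos were treated with 25 μM compound in 0.5% DMSO, in HEPES-buffered E3 with 0.003% PTU, from 24 to 48 hpf at 28.5°C. On maximum projections of dorsal pronephros images, 16 hand-placed reference points in Fiji gave distances and angles, and values more than 2 SD from the feature mean were left out. Results are fold changes over the mean of same-day DMSO-treated embryos.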
Consider `CCCNC(C)(C)COC(=O)c1ccccc1` [Meprylcaine hydrochloride], for which the “pronephric angle neck segment” value turned out to be 0.9842 ± 0.0035. For `CC(C)NC[C@H](O)COc1ccc(CC(N)=O)cc1` [(S)-(-)-Atenolol] the value was 0.959 ± 0.08. Consider `Cc1cc(NS(=O)(=O)c2ccc(N)cc2)no1` [Sulfamethoxazole], for which the “pronephric angle neck segment” value stood at 0.9977 ± 0.0021. Consider `CN(C)CCN1C(=O)c2ccccc2N(C)c2ccccc21` [Dibenzepine hydrochloride], for which the “pronephric angle neck segment” value was 0.967 ± 0.086.

In the case of `COc1cccc2c1C(=O)c1c(O)c3c(c(O)c1C2=O)C[C@@](O)(C(=O)CO)C[C@@H]3O[C@H]1C[C@H](N)[C@@H](O)[C@H](C)O1` [Epirubicin hydrochloride], the “pronephric angle neck segment” value is 0.963 ± 0.053.

On to `OCCOCCN1CCN(C2=Nc3ccccc3Sc3ccccc32)CC1` [Quetiapine hemifumarate], for which the “pronephric angle neck segment” value worked out at 0.98617 ± 0.00072. Then `O=C(Oc1cccc2cccnc12)c1ccccc1` [Benzoxiquine], with 1.1 ± 0.022; and `CC(=O)c1ccc2c(c1)N(CCCN(C)C)c1ccccc1S2` [Acetopromazine maleate salt], with 0.969 ± 0.02; and `O=C1CCc2ccc(OCCCCN3CCN(c4cccc(Cl)c4Cl)CC3)cc2N1` [Aripiprazole], with 1.08 ± 0.033. For the compound `C[C@]12CCC(=O)C=C1CC[C@@H]1[C@@H]2[C@@H](O)C[C@@]2(C)[C@H]1CC[C@]2(O)C(=O)CO` [Hydrocortisone base], the “pronephric angle neck segment” value turned out to be 0.95 ± 0.064. Then `O=C1CN2Cc3c(ccc(Cl)c3Cl)N=C2N1` [Anagrelide], with 0.988 ± 0.027; and `N=C(N)NC(=O)c1nc(Cl)c(N)nc1N` [Amiloride hydrochloride dihydrate], with 0.985 ± 0.023; and `CNCC(O)c1ccc(O)c(O)c1` (stereo unspecified) [Racepinephrine hydrochloride], with 0.998 ± 0.035. On to `CCCc1nn(C)c2c(=O)[nH]c(-c3cc(S(=O)(=O)N4CCN(C)CC4)ccc3OCC)nc12` [Sildenafil], for which the “pronephric angle neck segment” value came out at 0.9607 ± 0.0012.

Consider `C[C@]12CC[C@@H]3c4ccc(OS(=O)(=O)O)cc4CC[C@H]3[C@@H]1CCC2=O` [Estropipate], for which the “pronephric angle neck segment” value came to 1.02 ± 0.012. For `COc1c(O[C@@H]2O[C@H](CO)[C@@H](O)[C@H](O)[C@H]2O)cc2c(c1OC)-c1ccc(SC)c(=O)cc1[C@@H](NC(C)=O)CC2` [Thiocolchicoside] the value was 0.932 ± 0.027; for `O=C(c1ccccc1)c1ccc2n1CCC2C(=O)O` (stereo unspecified) [Ketorolac tromethamine], 1.04 ± 0.025. Turning to `CC#C[C@]1(O)CC[C@H]2[C@@H]3CCC4=CC(=O)CCC4=C3[C@@H](c3ccc(N(C)C)cc3)C[C@@]21C` [Mifepristone], the “pronephric angle neck segment” value is 1.0508 ± 0.001. On to `CN(C)c1cc(NC(=O)CNC(C)(C)C)c(O)c2c1C[C@H]1C[C@H]3[C@H](N(C)C)C(O)=C(C(N)=O)C(=O)[C@@]3(O)C(O)=C1C2=O` [Tigecycline], for which the “pronephric angle neck segment” value is 0.954 ± 0.02. Then `COc1cc([C@@H]2c3cc4c(cc3[C@@H](O[C@@H]3O[C@@H]5CO[C@@H](C)O[C@H]5[C@H](O)[C@H]3O)[C@H]3COC(=O)[C@H]23)OCO4)cc(OC)c1O` [Etoposide], with 0.982 ± 0.013; and `CC1(C)O[C@@H]2C[C@H]3[C@@H]4C[C@H](F)C5=CC(=O)CC[C@]5(C)[C@H]4[C@@H](O)C[C@]3(C)[C@]2(C(=O)CO)O1` [Flurandrenolide], with 0.979 ± 0.1; and `CN(C)CCOC1=Cc2ccccc2Sc2ccc(Cl)cc21` [Zotepine], with 1.08 ± 0.11.

Regarding `CS(=O)(=O)Nc1ccc([N+](=O)[O-])cc1Oc1ccccc1` [Nimesulide], the “pronephric angle neck segment” value worked out at 1.38 ± 0.071. Then `CC1(C)O[C@@H]2C[C@H]3[C@@H]4CCC5=CC(=O)CC[C@]5(C)[C@@]4(F)[C@@H](O)C[C@]3(C)[C@]2(C(=O)CCl)O1` [Halcinonide], with 1.14 ± 0.043; and `CN(Cc1cnc2nc(N)nc(N)c2n1)c1ccc(C(=O)N[C@@H](CCC(=O)O)C(=O)O)cc1` (racemic) [Amethopterin (R,S)], with 1.03 ± 0.036. Regarding `CC(=O)Oc1ccccc1C(=O)O` [Acetylsalicylic acid], the “pronephric angle neck segment” value was found to be 1.01 ± 0.018. Take `CCN(CC)CCCC(C)Nc1c2ccc(Cl)cc2nc2ccc(OC)cc12` (stereo unspecified) [Quinacrine dihydrochloride hydrate]: the “pronephric angle neck segment” value worked out at 0.971 ± 0.021.

`CCCOc1ccc2[nH]c(NC(=O)OC)nc2c1` [Oxibendazol]: the “pronephric angle neck segment” value was 1.8 ± 0.035. Regarding `O=C(O)CN(CCN(CC(=O)O)CC(=O)O)CCN(CC(=O)O)CC(=O)O` [Pentetic acid], the “pronephric angle neck segment” value was determined as 0.9888 ± 0.0057. Consider `CN(Cc1cnc2nc(N)nc(N)c2n1)c1ccc(C(=O)N[C@@H](CCC(=O)O)C(=O)O)cc1` [Methotrexate], for which the “pronephric angle neck segment” value is 0.978 ± 0.014.

Take `CN1CCC[C@@H]1CCO[C@](C)(c1ccccc1)c1ccc(Cl)cc1` [Clemastine fumarate]: the “pronephric angle neck segment” value was 0.9686 ± 0.0025.
